Pf growth 48h: P. falciparum growth inhibition at 48 hours (one generation) | AID 504832 | actives 5.9% (n = 310,000) | Potency, µM (series often up to 28.7 µM), for the others: top-dose activity change, negative = inhibition, hits mostly inhibitors | P. falciparum luciferase growth in erythrocytes, 48 h; further: potency means the concentration at half of the fitted maximal effect; on the % scale 0 is the no-effect control and ±100 the full control effect
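Parasite viability was followed by luminescence of a genomically integrated firefly luciferase. Cultures held 0.1% parasitemia at 2% hematocrit (final), incubated under 5% CO2 at 37 C.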
Pf growth 96h: P. falciparum growth inhibition at 96 hour, primary screen for plastid delayed-death inhibitors | P. falciparum luciferase reporter growth, 96 h | Potency, µM (top dose mostly 28.7 µM), without a hit: top-dose activity change, negative = inhibition, most hits filed as inhibitors | actives 6.9% (n = 320,000); further: potency means the concentration at half of the fitted maximal effect; on the % scale 0 is the no-effect control and ±100 the full control effect
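Delayed-death screen, second-generation endpoint: infected erythrocytes, 2% hematocrit, 0.05% parasitemia final; 96 hours at 37 C, 5% CO2; luciferase detection reagent; luminescence decrease equals reduced growth.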
Shiga inhibitor: Shiga toxin inhibition; Vero cells, Shiga toxin protein synthesis inhibition reporter; inhibition, % at 38.7 µM; actives 9.2% (n = 290,000); AID 2315; in the data active means inhibition mostly above about 28%, no sharp cut-off; inactive means mostly below about 43%; further: 0% is about no effect
HCMV antiviral: inhibitors of human cytomegalovirus; HFF cells, HCMV-luciferase reporter, 72 h; hits give low values; activity change, negative = inhibition, % at 57.5 µM; AID 1259415; actives 4.5% (n = 410,000); in the data active means activity change below about -60%; inconclusive means no clear call, values can overlap the other calls; inactive means above about -39%; further: on the % scale 0 is the no-effect control and ±100 the full control effect
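Steps: HFFs plated, 16 h 37C; compounds added; HCMV-luciferase added to MOI 1 PFU/cell; 72 h 37C; OneGlo reagent, 5 min room temperature; luminescence read, normalized to controls.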
HCV inhibitor: HCV inhibition. Huh7.5.1 HCVcc-Cre infection, luciferase reporter, 44 h. Potency, µM (highest dose often 41.8 µM), without a hit: at the top dose activity change, negative = inhibition, usual class: inhibitors. actives 3.4% (n = 340,000); further: potency means the concentration at half of the fitted maximal effect; on the % scale 0 is the no-effect control and ±100 the full control effect
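Compounds are dispensed onto cells plated 4 h earlier at 1,000 per well, with HCVcc-Cre virus (about 0.5 moi) added next. Following 44 h of culture, luminescent signal is measured for 15 sec after 15 min with substrate at room temperature.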
CHX counter: counter-screen for Shiga toxin inhibitors: cycloheximide protein synthesis inhibition | cell reporter, cycloheximide protein synthesis inhibition counterscreen | AID 2314 | max response, % | actives 12% (n = 300,000); in the data active means max response mostly above about 13%, no sharp cut-off; inactive means mostly below about 14%; further: read at 38.3 µM for the half of the compounds with a filed dose; 0% is about no effect
* marks the source's active call; other numbers are inactive results; ? = inconclusive; / = no result shown; + = active, no number; ! = not active in a repeat; [ ] = dose if it differs, or a comment. The list is not random: actives were taken first. Their share in the collection is about 21%. Unless noted, the call rests on the fitted dose curve; in most records, active means well fitted inhibition curve with a large enough effect; inconclusive means small, poorly fitted or top-dose-only effect, or another doubt; inactive means no such curve, though single readings can be large or run the other way.

SMILES	Pf growth 48h	Pf growth 96h	Shiga inhibitor	HCMV antiviral	HCV inhibitor	CHX counter
COc1ccc(CN(C)S(=O)(=O)c2nnc(NC(=O)C(C)C)s2)cc1OC	/	/	/	0	/	/
CNC(=S)N/N=C(\C)c1ccc(-n2ccnc2)cc1	10%	/	-18	39	-13%	-2
COc1ccc(CCc2nnc(CCC(=O)N(C)Cc3ccnc4ccccc34)o2)cc1	-19%	?	23*	-64*	?	30*
Cc1cc(C(F)(F)F)n(-c2nc(C(=O)NN)cs2)n1	20%	7.4µM*	19	87	-1%	10
CS(=O)(=O)Nc1cccc(C2=NN(C(=O)c3cccc([N+](=O)[O-])c3)C(c3cccs3)C2)c1 (stereo unspecified)	16%[0.00184 µM]	-24%	-15	-17	?	-4
COc1ccccc1-c1c(C)oc2c(CN3CCCC(C)C3)c(O)ccc2c1=O (stereo unspecified)	13µM*	10µM*	-6	-5	1%	2
COc1ccccc1/C=C/C(=O)c1ccccc1	46%	37%	69*	6	-19%	55*
Cc1ccc(NC(=O)C(C)N2C(=O)c3ccccc3C2=O)c(C)c1 (stereo unspecified)	-24%	-2%	-3	27	9%	-4
Cc1cc(C)cc(NC(=O)COC(=O)CCCC2=NS(=O)(=O)c3ccccc3N2)c1	-3%	?	10	38	20%	0
COc1ccc(S(=O)(=O)N2N=C(c3cccc(NS(C)(=O)=O)c3)CC2c2ccco2)cc1 (stereo unspecified)	-11%	13µM*	-5	?	0%	1
Fc1ccc(Nc2nc(SCc3ccccc3F)nc3ccccc23)cc1	/	/	/	-86*	/	/
Cc1cc(=O)n2[nH]c(N)c(N=Nc3ccccc3F)c2n1	-11%	-22%	-3	-2	?	0
Cc1oc(-c2cccc(Cl)c2)nc1CSc1nnc(C)n2c1cc1occc12	/	/	/	11	/	/
O=C(CCS(=O)(=O)c1ccccc1)N1CCN(c2ccccc2F)CC1	162%	9%	110*	/	5%	35*
Cc1ccc2oc(-c3ccc(NC(=O)CCC(=O)O)cc3)nc2c1	/	/	/	64	/	/
COc1ccc(-c2ccc3ccccc3n2)cc1	125%	310%	71*	42	?	41*
Nc1nn(-c2ccccc2)c(N)c1N=Nc1ccccc1F	320%	471%	+	191	?	50*
CCC(=O)N1CCc2cc(CNC(=O)c3ccccc3C)ccc21	/	/	/	65	/	/
Cn1cc(S(=O)(=O)c2ccccc2)c(=O)c2cc(F)c(N3CCCCCC3)cc21	/	/	/	-23	/	/
COc1ccc(OCc2cc(C(=O)NCCN3CCCc4ccccc43)no2)c(Cl)c1	?	-29%	15	25	11µM*	16*
CCOCCCNC(=S)N1CCN(c2nc(-c3ccc(F)cc3)cs2)CC1	9.3µM*	?	/	-85*	11µM*	1
COc1ccc(OC)c(N/C(=N/C(=S)Nc2ccccc2)Nc2nc(C)cc(C)n2)c1	?	?	-4	-36	?	-1
CC(C)C1N(S(=O)(=O)c2ccccc2)CCN1S(=O)(=O)c1ccccc1	?	8%	-8	-107*	6%	-2
CC(C)C1N(C(=O)N(C)C)CCN1S(=O)(=O)c1ccccc1 (stereo unspecified)	-4%	41%	-9	13	-6%	1
O=C(O)c1cccc([N+](=O)[O-])c1C(=O)Nc1nc2ccccc2s1	10%	47%	34	77	11%	6
SMILES	Pf growth 48h	Pf growth 96h	Shiga inhibitor	HCMV antiviral	HCV inhibitor	CHX counter
COc1cc(OC)cc(-c2cc3nc4c(c(N5CCN(c6cnccn6)CC5)n3n2)CCCC4)c1	/	/	/	13	/	/
Nn1cnnc1N/N=C/c1ccc(Cl)cc1Cl	35%	-24%	16	?	?	12*
Cc1nnc(SCSc2nnc(C)s2)s1	-22%	-20%	10	11	12%	-4
COc1ccc(NC(=O)N2CCC(c3nc4ccccc4[nH]3)CC2)cc1	2%	-11%	-4	7	3%	10
CCC(C)(C)NC(=O)C(c1ccco1)N(C(=O)Cn1nnc2ccccc21)c1ccc2c(c1)OCO2 (stereo unspecified)	?	7.4µM*	-8	-19	1%	5
CC(=O)Oc1ccccc1C(=O)O	-1%	2%	/	49	18%	/
CCS(=O)(=O)N1CCCC(c2nc(-c3cccc(OC)c3)no2)C1 (stereo unspecified)	112%	-26%	104*	73	-29%	42*
COc1ccc2[nH]c3c(c2c1)CCN1C(=O)C(CC(=O)NC/C=C(\C)CCC=C(C)C)C[C@H](C(=O)N2CCOCC2)[C@@]31CCC1CCCC1 (stereo partly specified)	/	/	/	8	2.5µM*	/
COc1ccc2cc(C(=O)N3CCN(c4ccccc4OC)CC3)[nH]c2c1	?	?	20	2	6%	-1
Cc1ccc(-n2nc(C(=O)Nc3cccc(C#N)c3)c3c4ccccc4n(C)c3c2=O)cc1	/	/	/	-6	/	/
COc1cc(CC(=O)Nc2nc(-c3ccccc3)c(C(C)=O)s2)cc(OC)c1OC	?	?	-9	-21	13µM*	-5
CCN(C(=O)C(C)Sc1ccc(S(=O)(=O)N2CCOCC2)cn1)c1ccccc1 (stereo unspecified)	13µM*	?	/	58	-6%	/
NCCc1nc2cccnc2n1-c1ccccc1	/	/	/	12	/	/
Cn1c(SCC(=O)c2ccccc2)nnc1-c1ccc(O)cc1	/	20%	68*	-24	6%	35*
COc1ccc(C(=O)N/N=C/c2ccccc2OC(=O)c2ccccc2)cc1	?	2%	41*	-97*	?	33*
Cc1ccc(C(=O)NNC(=O)c2ccccc2O)cc1S(=O)(=O)N1CCCCC1	?	7%	/	-29	13µM*	/
COc1ccc(Cl)cc1Nc1nc(N)c2ccccc2n1	9.3µM*	?	/	84	14µM*	25*
Cc1ccc(NC(=O)CN2C(=O)NC(Cc3c[nH]c4ccccc34)C2=O)cc1 (stereo unspecified)	?	?	/	-5	-13%	/
O=C(Nc1c(-c2ccccc2)nc2ccccn12)c1ccccc1F	/	11%	20	-64*!	6%	-5
O=C(c1cccc(-c2ccccc2F)c1)N1CC[C@@H](N2CCC(O)CC2)[C@H](O)C1	-2%	3%	-6	?	2%	-3
O=C1C(=O)c2ccccc2C(O)=C1C1CCC(c2ccc(Cl)cc2)CC1 (stereo unspecified)	0.0006µM*!	0.0005µM*	/	13	7%	/
O=C(C=Cc1ccc(Cl)s1)c1ccc(Cl)s1	/	/	/	-30	1%	/
Cc1ccc(C(=O)NCCC2=CCCCC2)cc1S(=O)(=O)N1CCOCC1	12µM*	?	/	-18	-27%	/

Screening data from PubChem.
